These results are taken from PubChem BioAssay (NCATS).

SMILES strings stand for the structures. A number with no mark means an inactive call. Results filed as inconclusive are left out. The source made the active and inactive calls. Unless noted, the call rests on the fitted dose curve; in most records, active means well fitted curve in the direction sought with a large enough effect; inconclusive means small, poorly fitted or top-dose-only effect, or another doubt; inactive means no such curve, though single readings can be large; an effect the other way counts as inactive or inconclusive.

The nature of experiment [1]: Viability counterscreen for antagonist of constitutive androstane receptor (CAR) against the NCATS DSHEA and TCM libraries (AID 1794837).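 Further: compound exposure lasted 24 h before viability reading; 0% is about no effect.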 In outline:
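Fluorescence from CellTiter-Fluor reports live-cell protease activity in HepG2-CYP2B6-hCAR cells treated for 24 h with substances alongside 48 uM CITCO.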

The nature of experiment [2]: Viability counterscreen for agonist of constitutive androstane receptor (CAR) against the NCATS DSHEA and TCM libraries (AID 1794838).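 Further: HepG2 cells with CYP2B6 reporter and hCAR plus 0.75 µM PK11195 antagonist; 0% is about no effect.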 In outline:
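In agonist mode, PK11195 is added at 0.75 uM final to HepG2-CYP2B6-hCAR cells dosed with test substances. Cultures incubate 24 h at 37C before a protease-based fluorogenic viability readout.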

Experiment [3] is described as follows: HepG2 viability counterscreen (readout 2: ATP content) against the NCATS DSHEA and TCM libraries (AID 1794840).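 Further: HepG2 cells exposed to substances for about 24 h; 0% is about no effect.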 The procedure, abridged:
(§1)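 Cytotoxicity was assessed in HepG2 cells plated at 1,000 cells/well and exposed for about 24 hours to a concentration series. Protease activity and ATP content were measured sequentially in each well.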

Experiment [4] can be described thus: HepG2 viability counterscreen (readout 1: protease activity) against the NCATS DSHEA and TCM libraries (AID 1794841).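 Further: cells exposed to compounds for about 24 h before the protease read; 0% is about no effect.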 The procedure, abridged: as §1
Experiment [5] concerns the target Cytochrome P450 3A4 (Homo sapiens) (UniProt P08684). In words: qHTS for inhibitors of CYP3A4 against the NCATS DSHEA and TCM libraries (AID 1919971). Further: potency means the concentration at half of the fitted maximal effect. The procedure, abridged: (§2)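 Luminescent P450-Glo format: compounds preincubated 15 min with enzyme and luciferin substrate, reaction run 30-45 min after NADPH regeneration solution. Intraplate controls: ketoconazole for CYP3A4 and CYP2C19, sulfaphenazole for CYP2C9.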

Experiment [6] deals with Cytochrome P450 2C9 (Homo sapiens) (UniProt P11712). In words: qHTS for inhibitors of CYP2C9 against the NCATS DSHEA and TCM libraries (AID 1919973). Further: potency means the concentration at half of the fitted maximal effect. In outline: as §2
Cytochrome P450 2C9 (Homo sapiens), sequence (P11712 whole entry, looked up): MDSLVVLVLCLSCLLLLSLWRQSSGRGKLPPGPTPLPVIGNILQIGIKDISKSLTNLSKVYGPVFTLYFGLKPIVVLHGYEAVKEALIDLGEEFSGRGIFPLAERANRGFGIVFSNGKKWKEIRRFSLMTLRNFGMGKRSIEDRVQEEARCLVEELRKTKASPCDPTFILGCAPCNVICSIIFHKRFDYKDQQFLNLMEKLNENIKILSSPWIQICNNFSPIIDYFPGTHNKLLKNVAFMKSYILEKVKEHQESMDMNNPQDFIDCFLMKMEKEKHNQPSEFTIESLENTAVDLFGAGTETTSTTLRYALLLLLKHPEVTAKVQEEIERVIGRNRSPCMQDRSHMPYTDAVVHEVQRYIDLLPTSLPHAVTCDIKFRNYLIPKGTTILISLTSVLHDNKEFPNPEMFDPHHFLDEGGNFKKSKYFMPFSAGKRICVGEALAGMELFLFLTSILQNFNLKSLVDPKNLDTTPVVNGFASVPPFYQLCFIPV
Experiment [7] addresses Cytochrome P450 2C19 (Homo sapiens) (UniProt P33261). In words: qHTS for inhibitors of CYP2C19 against the NCATS DSHEA and TCM libraries (AID 1919974).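 Further: luminescence from luciferin released by CYP2C19 oxidation of a pro-luciferin substrate.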 Further: potency means the concentration at half of the fitted maximal effect. The procedure, abridged:
as §2

Experiment [8] in a line: KB-3-1 P-gp reporter qHTS against the NCATS DSHEA and TCM libraries (AID 1919975). Further: 0% is about no effect. The procedure, abridged:
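72 h exposure of KB-3-1 cells (DMEM, 10% FBS) to DSHEA/TCM samples, concentration-response; cell viability measured as CellTiter-Glo luminescence after 30 min at room temperature.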

Experiment [9] can be described thus: qHTS Counterscreen for compound interference against the NCATS DSHEA and TCM libraries (AID 1919978). Further: % of control where 0% means no effect. As to conditions: firefly luciferase detection reagent interference, luminescence. In outline:
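Read-out is luminescence after 30 min at RT with luciferin detection reagent. Before that, compounds (19.5 nM to 39.8 uM final) sat 15 min at RT with 1 uM D-luciferin or 100 mM potassium phosphate buffer. PTC124 served as intraplate control.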

Experiment [10] in a line: Dual reporter qHTS for agonist of Pregnane X Receptor (hPXR) against the NCATS DSHEA and TCM libraries: Fluorescence readout (AID 1920058). Further: 0% is about no effect. The procedure, abridged:
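hPXR-Luc HepG2 cells, 2000/well in charcoal-stripped serum, attached 5 h, dosed for ~24 h at 37 °C. Fluorescence read is CellTiter-Fluor viability (Ex/Em 405/540 nm); rifampicin positive, tetraoctyl ammonium bromide (92 µM) cytotoxicity controls.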

Experiment [11] addresses Nuclear receptor subfamily 1 group I member 2 (Homo sapiens) (UniProt O75469). Nature of the experiment: Dual reporter qHTS for antagonist of Pregnane X Receptor (hPXR) against the NCATS DSHEA and TCM libraries: Luminescence Readout (AID 1920060).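 Further: HepG2 cells carrying hPXR luciferase reporter stimulated with rifampicin at 2 µM; 0% is about no effect.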 The procedure, abridged:
(§3)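 hPXR-Luc HepG2 cells exposed 24 h at 37 C to compounds with 2 uM rifampicin in antagonist mode; luciferase luminescence measured by ONE-Glo, with CellTiter-Fluor viability read beforehand.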

Experiment [12] can be described thus: Dual reporter qHTS for antagonist of Pregnane X Receptor (hPXR) against the NCATS DSHEA and TCM libraries: Fluorescence Readout (AID 1920061). Further: 0% is about no effect. In outline:
as §3

In experiment [13] the target is Cytochrome P450 2D6 (Homo sapiens) (UniProt P10635). Nature of the experiment: qHTS for inhibitors of CYP2D6 against the NCATS DSHEA and TCM libraries (AID 1919972). Further: on the % scale 0 is the no-effect control and ±100 the full control effect. The procedure, abridged: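 Luminescent P450-Glo read-out of CYP2D6 turnover of a luciferin substrate after NADPH-driven reaction of 30-45 min at room temperature. Compounds were first preincubated 15 min with enzyme at titrated concentrations; quinidine was the intraplate control.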
Cytochrome P450 2D6 (Homo sapiens), sequence (P10635 whole entry, looked up): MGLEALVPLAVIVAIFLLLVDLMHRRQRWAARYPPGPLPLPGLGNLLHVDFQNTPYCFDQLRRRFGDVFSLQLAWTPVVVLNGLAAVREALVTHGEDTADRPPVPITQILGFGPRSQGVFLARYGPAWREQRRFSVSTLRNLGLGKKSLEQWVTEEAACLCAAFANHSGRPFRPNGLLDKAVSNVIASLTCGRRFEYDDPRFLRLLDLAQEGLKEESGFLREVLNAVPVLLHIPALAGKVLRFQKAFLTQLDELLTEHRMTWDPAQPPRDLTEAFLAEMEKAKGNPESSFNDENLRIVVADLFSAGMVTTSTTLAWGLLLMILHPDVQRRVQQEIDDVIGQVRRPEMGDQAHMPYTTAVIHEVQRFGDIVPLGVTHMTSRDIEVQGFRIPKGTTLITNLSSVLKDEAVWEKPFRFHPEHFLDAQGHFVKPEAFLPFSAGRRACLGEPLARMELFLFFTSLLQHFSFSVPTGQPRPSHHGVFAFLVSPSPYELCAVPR

Experiment [14] is described as follows: Stat Signaling Pathway (AID 446; active means well fitted curve in either direction with a large enough effect, not every such curve was filed as active;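 further: ME-180 cervical cancer cells given 40 pM IL-6 alongside compound; SIE-controlled beta-lactamase reporter measured as 460/530 nm FRET emission ratio; on the % scale 0 is the no-effect control and ±100 the full control effect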). The procedure, abridged:
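ME-180 cells carrying a SIE-driven beta-lactamase reporter are stimulated with 40 pM IL-6 for 5 h at 37C in the presence of compound. The 460/530 nm FRET substrate ratio is read after 2.5 h at RT. Data are normalised to 300 pM IL-6 and to 125 nM JAK inhibitor controls.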

The target in experiment [15] is Glucocorticoid receptor (Homo sapiens) (UniProt P04150). In words: GR-GFP Redistribution (AID 450;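 active means compounds whose dose series gives a full or clear partial fitted curve of increased nuclear translocation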; further: potency means the concentration at half of the fitted maximal effect). As to conditions: U2OS GR-GFP nuclear translocation, laser cytometry, 2 h.
Glucocorticoid receptor (Homo sapiens), sequence (P04150 whole entry, looked up, the tested form may be a part): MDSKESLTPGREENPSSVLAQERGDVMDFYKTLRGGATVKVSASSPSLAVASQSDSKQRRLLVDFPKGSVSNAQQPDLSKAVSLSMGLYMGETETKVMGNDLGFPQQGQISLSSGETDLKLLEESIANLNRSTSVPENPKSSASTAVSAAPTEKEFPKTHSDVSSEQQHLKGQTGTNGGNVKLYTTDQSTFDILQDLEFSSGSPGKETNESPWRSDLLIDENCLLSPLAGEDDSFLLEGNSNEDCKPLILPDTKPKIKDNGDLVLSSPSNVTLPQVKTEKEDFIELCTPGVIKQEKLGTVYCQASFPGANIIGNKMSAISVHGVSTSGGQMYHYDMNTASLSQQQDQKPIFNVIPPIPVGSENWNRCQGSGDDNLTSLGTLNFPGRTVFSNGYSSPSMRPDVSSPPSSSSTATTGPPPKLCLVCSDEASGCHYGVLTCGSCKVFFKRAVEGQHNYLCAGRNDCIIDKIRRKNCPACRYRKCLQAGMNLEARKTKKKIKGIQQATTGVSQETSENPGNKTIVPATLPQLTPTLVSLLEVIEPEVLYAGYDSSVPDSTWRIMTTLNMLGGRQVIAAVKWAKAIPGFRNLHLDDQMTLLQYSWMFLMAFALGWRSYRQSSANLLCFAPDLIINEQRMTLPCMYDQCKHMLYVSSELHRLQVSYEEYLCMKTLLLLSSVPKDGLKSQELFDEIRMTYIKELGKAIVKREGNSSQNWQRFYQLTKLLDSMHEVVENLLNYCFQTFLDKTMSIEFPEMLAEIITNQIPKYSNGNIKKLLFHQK
For experiment [16] the target is unchanged. Nature of the experiment: GR-EFC Redistribution (AID 451; calls by dose curve; further: potency means the concentration at half of the fitted maximal effect). To be noted: CHO-K1 GR-EFC translocation, beta-gal luminescence, 2 h. The procedure, abridged: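 Translocation of GR-ED fusion to nuclear EA restores b-gal, read by luminescence after 1 h room-temperature detection. Engineered CHO-K1 biosensor cells, 1,000/well, exposed 2 h at 37 C to titrations up to 46 uM final.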

Experiment [17] addresses Mitogen-activated protein kinase 10 (Mus musculus) (UniProt Q61831). Nature of the experiment: JNK3 AlphaScreen Assay (AID 530; active means well fitted curve in either direction with a large enough effect, not every such curve was filed as active;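 further: kinase came from lysate of stimulated human HepG2 cells; signal reports phosphorylation of biotinylated GST-cJun 1-79 at Ser73 with 10 µM ATP; series mostly up to about 57 µM; on the % scale 0 is the no-effect control and ±100 the full control effect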). In outline:
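Compound titrations were preincubated 15 minutes at room temperature with substrate, antibody and pre-activated JNK3-containing HepG2 lysate. Reactions were started with 10 uM ATP and stopped with EDTA-containing bead buffer for AlphaScreen detection.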

Experiment [18] deals with Ubiquitin carboxyl-terminal hydrolase 1 (Homo sapiens) (UniProt O94782). In words: Inhibitors of USP1/UAF1: Pilot qHTS (AID 504865).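 Further: rhodamine fluorescence freed from ubiquitin-rhodamine substrate followed over time; top concentration of the series differs between compounds; on the % scale 0 is the no-effect control and ±100 the full control effect; nearly all actives have a fitted effect of over 35% in size.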 In outline:
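Kinetic fluorescence assay: 1nM USP1/UAF1, 15 min compound preincubation, then 150nM Ub-Rho; 480/540 nm.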

Experiment [19] deals with Nuclear receptor subfamily 1 group I member 2 (Homo sapiens) (UniProt O75469). Nature of the experiment: Dual reporter qHTS for agonist of Pregnane X Receptor (hPXR) against the NCATS DSHEA and TCM libraries: Luminescence readout (AID 1920059). Further: 0% is about no effect. The procedure, abridged:
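Luminescent PXR reporter read (ONE-Glo) after a CellTiter-Fluor viability read, following 24 h, 37C treatment of HepG2 cells stably carrying hPXR-Luc.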

Cytochrome P450 2C19 (Homo sapiens), sequence (P33261 whole entry, looked up): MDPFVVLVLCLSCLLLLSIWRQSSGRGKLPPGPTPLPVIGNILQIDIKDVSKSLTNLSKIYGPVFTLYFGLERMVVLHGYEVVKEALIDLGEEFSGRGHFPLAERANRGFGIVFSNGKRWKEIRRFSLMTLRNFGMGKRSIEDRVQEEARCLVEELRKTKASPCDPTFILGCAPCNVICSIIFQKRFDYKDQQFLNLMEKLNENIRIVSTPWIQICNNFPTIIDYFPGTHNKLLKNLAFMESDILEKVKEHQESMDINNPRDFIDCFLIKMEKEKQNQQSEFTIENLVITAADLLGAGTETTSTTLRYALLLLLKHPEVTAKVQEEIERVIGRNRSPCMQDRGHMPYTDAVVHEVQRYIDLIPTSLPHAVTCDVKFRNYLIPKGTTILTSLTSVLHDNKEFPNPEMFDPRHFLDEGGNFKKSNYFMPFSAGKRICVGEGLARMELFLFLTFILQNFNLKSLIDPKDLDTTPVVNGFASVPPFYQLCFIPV
Cytochrome P450 3A4 (Homo sapiens), sequence (P08684 whole entry, looked up): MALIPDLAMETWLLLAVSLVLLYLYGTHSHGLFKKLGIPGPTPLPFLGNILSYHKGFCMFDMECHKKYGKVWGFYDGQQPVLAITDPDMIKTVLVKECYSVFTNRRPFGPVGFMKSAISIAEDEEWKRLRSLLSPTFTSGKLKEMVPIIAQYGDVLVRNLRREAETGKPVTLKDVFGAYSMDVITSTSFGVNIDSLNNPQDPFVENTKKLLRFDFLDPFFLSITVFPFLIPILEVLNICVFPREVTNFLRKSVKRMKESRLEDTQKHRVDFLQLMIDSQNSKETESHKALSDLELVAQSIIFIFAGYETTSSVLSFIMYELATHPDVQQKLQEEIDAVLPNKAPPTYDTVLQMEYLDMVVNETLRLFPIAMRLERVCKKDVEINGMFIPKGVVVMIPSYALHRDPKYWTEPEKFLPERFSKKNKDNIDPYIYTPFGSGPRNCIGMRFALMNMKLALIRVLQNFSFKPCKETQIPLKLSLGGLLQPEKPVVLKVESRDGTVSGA
Ubiquitin carboxyl-terminal hydrolase 1 (Homo sapiens), sequence (O94782 whole entry, looked up): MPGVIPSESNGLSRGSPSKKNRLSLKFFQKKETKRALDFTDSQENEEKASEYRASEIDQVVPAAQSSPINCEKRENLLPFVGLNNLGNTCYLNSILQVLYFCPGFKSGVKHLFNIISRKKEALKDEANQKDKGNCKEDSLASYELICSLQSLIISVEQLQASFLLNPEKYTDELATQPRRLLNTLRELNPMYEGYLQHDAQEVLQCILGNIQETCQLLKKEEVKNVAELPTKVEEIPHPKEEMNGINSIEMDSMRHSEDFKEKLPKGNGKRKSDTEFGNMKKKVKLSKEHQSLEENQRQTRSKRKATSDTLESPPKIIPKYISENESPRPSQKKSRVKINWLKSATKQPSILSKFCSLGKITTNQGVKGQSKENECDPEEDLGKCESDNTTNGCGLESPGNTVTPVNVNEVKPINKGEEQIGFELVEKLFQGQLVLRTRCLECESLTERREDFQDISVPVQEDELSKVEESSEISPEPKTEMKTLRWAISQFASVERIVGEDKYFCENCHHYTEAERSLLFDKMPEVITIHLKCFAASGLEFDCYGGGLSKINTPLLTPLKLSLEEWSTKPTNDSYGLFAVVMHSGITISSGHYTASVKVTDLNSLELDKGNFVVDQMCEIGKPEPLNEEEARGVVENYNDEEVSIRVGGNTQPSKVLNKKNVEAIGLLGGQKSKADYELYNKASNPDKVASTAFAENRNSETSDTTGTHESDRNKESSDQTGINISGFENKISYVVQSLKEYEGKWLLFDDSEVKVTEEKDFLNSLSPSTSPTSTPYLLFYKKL
Nuclear receptor subfamily 1 group I member 2 (Homo sapiens), sequence (O75469 whole entry, looked up): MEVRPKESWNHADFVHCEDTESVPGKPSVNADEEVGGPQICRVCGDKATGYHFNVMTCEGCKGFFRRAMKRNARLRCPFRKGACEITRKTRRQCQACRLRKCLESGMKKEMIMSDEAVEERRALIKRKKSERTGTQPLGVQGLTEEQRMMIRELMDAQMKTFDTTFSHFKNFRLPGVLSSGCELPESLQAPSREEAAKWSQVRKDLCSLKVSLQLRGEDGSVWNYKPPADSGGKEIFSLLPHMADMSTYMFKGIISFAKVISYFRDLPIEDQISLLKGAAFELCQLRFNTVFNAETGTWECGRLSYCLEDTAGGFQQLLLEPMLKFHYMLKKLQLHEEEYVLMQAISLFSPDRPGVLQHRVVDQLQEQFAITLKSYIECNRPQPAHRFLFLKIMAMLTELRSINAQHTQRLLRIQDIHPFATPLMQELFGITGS

With `CCCCCCCCC/C=C/C(=O)CCc1ccc(O)c(OC)c1`, the call in [1], in experiment [2], in experiment [3], in [4], in [8] and in experiment [10] was inactive. Besides, the call in [11] and in [12] was inactive. Besides, the figures for the Potency in experiment [5], in [6] and in experiment [7] were 15.8 µM (active), 11.2 µM (active) and 3.98 µM (active), respectively. In addition, the max response in experiment [9] is 4.66%.
Take `CCCCCC/C=C\CCCCCCCC(=O)O`: the call in [1], in experiment [2], in experiment [3], in experiment [4], in experiment [8] and in experiment [10] was inactive. Further, the call in experiment [11] and in experiment [12] was inactive. Also, the Potency result in [5], in [13] and in experiment [7] was “inactive” throughout. In experiment [9], the max response was 0.217%.
For `CCCCCCCCC[C@@H](O)CC(=O)CCc1ccc(O)c(OC)c1`, the compound was classed as inactive in experiment [1], in [2], in experiment [3], in experiment [4], in [8] and in experiment [10]. The outcome in experiment [11] and in experiment [12] was inactive. Further, the Potency entry in [13] is “inactive”. Moreover, the Potency in [7] was 6.31 µM (active). In addition, the max response in experiment [9] is 2.63%.
Turning to `COc1cccc(Cn2c(=O)cnc3cnc(N(C)C)nc32)c1`, the compound was called inactive in experiment [14]. In addition, the values for the Potency in [15] and in [16] were over 9.22 µM and over 46 µM, respectively. Besides, the Potency result in [17] and in [18] was “inactive” throughout.
Turning to `C=C(C)[C@H]1CC=C(CO)CC1`, the outcome in experiment [1], in experiment [2], in [3], in experiment [4], in [8] and in experiment [10] was inactive. Moreover, the result in [11] and in [12] was inactive. Further, the Potency entry in [13] and in experiment [19] was “inactive” in each case. Also, the Potency in [7] was 12.6 µM (active). Moreover, the max response in experiment [9] is 2.16%.
In the case of `CC1=C2[C@H]([C@@H](C)CC[C@@H]2/C=C(\C)C(=O)O)[C@@H](O)C1`, the call in experiment [1], in [2], in [3], in [4], in experiment [8] and in experiment [10] was inactive. Besides, the compound was called inactive in experiment [11] and in [12]. Also, the max response in experiment [9] is -1.15%.
Turning to `CN(C)C(=O)c1ccc(-c2ccc3ncnc(Nc4ccc(F)cc4)c3c2)cc1`, the compound was called inactive in [14]. Besides, the Potency in experiment [15] and in experiment [16] was over 46 µM in each case. In addition, the Potency entry in experiment [17] and in experiment [18] was “inactive” each time.
Consider `CN(C)c1ccc(-c2cncnc2NCCc2cnc[nH]2)cc1`, for which the result in experiment [14] was inactive. Moreover, the Potency in experiment [15] and in experiment [16] was over 46 µM each time. Moreover, the Potency result in [17] and in experiment [18] was “inactive” throughout.
Take `CN1CCN(c2nc(-c3cccnc3)nc3ccccc23)CC1`: the Potency in experiment [15] and in [16] was over 46 µM each time. The Potency entry in experiment [17] and in experiment [18] was “inactive” throughout.
Regarding `CN(C)c1nc(-c2ccc3c(c2)OCO3)nc2ccccc12`, the outcome in experiment [14] was inactive. Further, the Potency in experiment [15] and in [16] was over 46 µM each time. In addition, the Potency entry in experiment [17] is “inactive”.
`C=C(C)C1CC=C(C)C(O)C1` (stereo unspecified): the Potency entry in experiment [17], in [5], in experiment [13] and in [6] was “inactive” throughout. Also, the compound was classed as inactive in experiment [1], in [2], in experiment [4], in [8], in experiment [10] and in [11]. Also, in [12], the outcome was inactive. Further, in experiment [9], the max response is 4.01%.
